Compound activity: PubChem BioAssay, National Center for Advancing Translational Sciences (NCATS)
HEK293 tox: HEK 293 cell cytotoxicity. HEK 293 viability, ATP luminescence (CellTiter-Glo), 48-72 h. Potency, µM (top dose mostly 115 µM), for inactives: top-dose activity change, negative = cytotoxicity, actives largely listed as inhibitors. 6.6% of 94,000 active; note: nearly all actives have a fitted effect of over 60% in size
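Viability of HEK 293 cells, plated at 250 cells/well, was judged by cellular ATP after compound treatment for 48 or 72 hr. Luminescence was imaged 10 min after CellTiter-Glo addition at room temperature.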
Luciferase inh: blocks purified firefly luciferase enzyme activity; purified P. pyralis luciferase, luminescence, biochemical; AID 1347043; 2.5% of 76,000 active; Potency, µM (highest dose often 115 µM), actives largely listed as inhibitors; P08659; note: nearly all actives have a fitted effect of over 65% in size
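Luminescence read by CCD imager after adding enzyme (10nM final) to wells holding compound, titrated in qHTS. Substrates 10uM each D-luciferin and ATP; buffer 50mM Tris acetate pH 7.5, 10mM Mg acetate, Tween-20, BSA.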
hNpr1 antagonist: antagonists of human natriuretic peptide receptor Npr1. P16066. HEK293 hNpr1 GloSensor cGMP, ANP-stimulated luminescence. Potency, µM (top dose mostly 46.3 µM), for the others: at the top dose activity change, negative = inhibition, hits mostly inhibitors. 1.6% of 76,000 active; calls by dose curve; note: nearly all actives have a fitted effect of over 60% in size
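Compound pre-incubated 30 min at room temperature on GloSensor-loaded HEK293 cells stably carrying hNpr1 and the pGS-40F cGMP biosensor. Stimulation uses hNppA at 0.1 nM final; luminescence is taken at baseline and 20 min post-agonist.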
GPT2 inhibitor: inhibitors of human GPT2 alanine aminotransferase | 0.25% of 100,000 active | Recombinant GPT2, coupled pyruvate oxidase/HRP Amplex Red fluorescence | AID 1671188 | Q8TD30 | Potency, µM (doses to about 57.7 µM), inactives show top-dose activity change, negative = inhibition, actives largely listed as inhibitors; note: nearly all actives have a fitted effect of over 60% in size
Target sequence (Q8TD30 whole entry, looked up): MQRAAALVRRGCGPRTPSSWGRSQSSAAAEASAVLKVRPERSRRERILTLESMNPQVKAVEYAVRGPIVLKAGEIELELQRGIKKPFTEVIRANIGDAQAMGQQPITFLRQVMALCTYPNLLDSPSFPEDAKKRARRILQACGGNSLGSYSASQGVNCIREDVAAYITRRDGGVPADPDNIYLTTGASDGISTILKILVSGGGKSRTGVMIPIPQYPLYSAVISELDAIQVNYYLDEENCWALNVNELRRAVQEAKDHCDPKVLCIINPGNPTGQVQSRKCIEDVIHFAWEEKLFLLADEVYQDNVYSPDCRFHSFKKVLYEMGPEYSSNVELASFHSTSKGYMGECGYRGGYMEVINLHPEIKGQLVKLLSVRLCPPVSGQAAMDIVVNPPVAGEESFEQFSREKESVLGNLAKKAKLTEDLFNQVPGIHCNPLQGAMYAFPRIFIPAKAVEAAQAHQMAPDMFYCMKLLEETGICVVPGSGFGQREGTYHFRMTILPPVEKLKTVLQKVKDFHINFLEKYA
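Inhibition is scored from Amplex Red fluorescence generated when pyruvate oxidase and HRP act on pyruvate released by GPT2. Reactions contain 10ng/uL enzyme, 250uM a-KG and 2mM L-alanine and run 30 min at room temperature.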
3T3 cytotox: kills NIH 3T3 cells; NIH 3T3 viability, CellTiter-Glo ATP luminescence, 48-72 h; Potency, µM (top dose mostly 96.7 µM), without a hit: top-dose activity change, negative = cytotoxicity, hits mostly inhibitors; AID 1345082; 4.3% of 94,000 active; note: nearly all actives have a fitted effect of over 55% in size
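Cytotoxicity is measured as loss of cellular ATP: NIH 3T3 cells (400/well) are exposed to compound for 48 or 72 hr at 37 °C, then CellTiter-Glo luminescence is imaged after 10 min at room temperature.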
* marks the source's active call; other numbers are inactive results; i = inactive; ? = inconclusive; · = no result shown; [ ] = remark or other dose. Only some compounds are listed: those with a hit (about 10% of all), similar ones and a draw of the others. Unless noted, calls come from the whole dose curve; as a rule, active = well fitted curve in the direction sought with a large enough effect; inconclusive = small, poorly fitted or top-dose-only effect, or another doubt; inactive = no such curve, though single readings can be large; an effect the other way counts as inactive or inconclusive. % is set by controls: 0 for no effect and ±100 for the full control effect; potency is the fitted concentration of half-maximal effect.

SMILES	HEK293 tox	Luciferase inh	hNpr1 antagonist	GPT2 inhibitor	3T3 cytotox
O=C(C1CN(C2CCCCC2)C(=O)N1)N1CCc2ccccc2C1 (centres undefined)	25µM*	·	·	i	?
CN1C[C@@H](NC(=O)c2ccc3c(c2)OCO3)C[C@H]1c1nc(-c2ccc3ccccc3c2)no1	79µM*	i	-19%	-16%	?
O=C(NCc1ccc(Cl)cc1)c1cn2cc(-c3ccc(C(F)(F)F)cc3)sc2n1	-4%	·	·	3%	-10%
COc1ccccc1CCC(=O)N1CCN(c2cc(-c3ccc(Cl)cc3)[nH]n2)CC1	?	i	-17%	i	32µM*
COc1cc(CN2CCN(c3ncnc(C)c3C)CC2CCO)cc(OC)c1 (centres undefined)	?	i	1%	0%[11.5 µM]	-38%
CSc1cccc(NC(=O)C2CCN(c3cnc4nccnc4c3)CC2)c1	8.9µM*	i	-2%	-2%	6.3µM*
COc1ccc(-c2nc(C)nc3c2CCN([S+](=O)([O-])c2cccc(OC)c2)CC3)cc1	?	i	-5%	3%	-27%
Fc1cccc(NC2CCCN(Cc3cccn3-c3nccs3)C2)c1 (centres undefined)	45µM*	i	-5%	i	?
O=C1COc2ccc(OCc3cccnc3)nc2CN1CCOc1ccccc1	?	i	?	i	?
Clc1ccccc1C1(c2ccnc(NCc3ccccc3)n2)CCNCC1	?	i	?	-17%	25µM*
COc1ccc(F)cc1-c1cccc(C(=O)NCCNC(=O)c2ccc(F)cc2)c1	35µM*	·	·	-5%	?
OC[C@@H]1CN(Cc2ccco2)C[C@H]1c1ccccn1	-8%	i	-7%	0%	i
CN1c2cc(C(=O)Nc3ccc(F)cc3)ccc2C(=O)N2CCCCCC21 (centres undefined)	?	25µM*	-14%	i	?
Cc1nn(-c2ccc(F)cc2)c(Oc2ccccc2F)c1CCC(=O)N1CCCC1	35µM*	i	-10%	0%	28µM*
COc1cc(SC)ccc1C(=O)N[C@H]1CCN2C(=O)N(c3ccc(OC(F)(F)F)cc3)C(=O)[C@@H]2C1	?	i	?	4%	-25%
CCc1nc2c(c(-c3ccc(Cl)cc3)n1)CN(C(=O)COC)CC2	-18%	i	12%	i	-24%
O=C(Nc1ccc2c(N3CCCC3)ncnc2c1)c1ccc(Br)cc1	?	?	-26%	i	?
Cn1ccc2c(C(=O)NCc3cccnc3)nc(-c3ccc(F)cc3)cc21	100µM*	i	-24%[70.6 µM]	-8%[88.5 µM]	?
Cc1nn(-c2ccccc2)c2c1C(C1CC1)N(C1CCN(C(=O)c3ccc(F)cc3)C1)C2=O (centres undefined)	35µM*	·	·	·	?
Cc1ccsc1CN1CC(Oc2ccc(-c3noc(C4CCOCC4)n3)cc2)C1	20µM*	·	·	i	40µM*
O[C@H]1[C@H](NCC2CCCCC2)[C@H]2CO[C@H](O2)[C@@H]1N1CCC(Cc2ccccc2)CC1	40µM*	i	-3%[70.6 µM]	0%[88.5 µM]	32µM*
COc1cccc(CNC(=O)c2cc(-c3cccc(C(F)(F)F)c3)nc3c2cnn3C)c1	i	·	·	?	-3%
C[S+](=O)([O-])N1Cc2ccccc2CC2(CCCN(Cc3ccncc3)C2)C1 (centres undefined)	-12%	·	·	i	-8%
O=C(C1CC1)N1CC(F)(F)C[C@H]1c1nc(-c2cccnc2)no1	i	i	2%	i	i
O=C(c1ccccc1)N1CCC2(CC1)CC(N(Cc1ccc(F)cc1)C1CC1)CCO2 (centres undefined)	45µM*	i	-22%	-10%	?
SMILES	HEK293 tox	Luciferase inh	hNpr1 antagonist	GPT2 inhibitor	3T3 cytotox
Cc1cc(C)cc(-c2ccc(CN3CCCC(N[S+](=O)([O-])c4cccs4)C3)cc2)c1 (centres undefined)	35µM*	·	·	i	32µM*
CO[C@H]1C(=O)N(C(C)C)[C@H]1C1CCN(C(=O)Cn2ccc(C)n2)CC1	0%	25µM*	0%	3%	-1%
COc1ccc2nc3n(c2c1)[C@@H](CNC(=O)c1ccc(C#N)cc1)COC3	-11%[172 µM]	i	-4%[70.6 µM]	3%[88.5 µM]	89µM*
O=C(NCCn1ccn2nc(-c3ccc(F)cc3)cc2c1=O)c1ccc2[nH]ccc2c1	-22%	11µM*	0%	i	-19%
Cc1cc(C)cc(-c2ccc(CN3CCCC(NC(=O)Cc4ccc(F)cc4)C3)cc2)c1 (centres undefined)	32µM*	·	·	3%	?
COc1ccc(C)cc1NC(=O)c1c(OC)cc(=O)n2c1CCCC2	?	i	-2%	i	1%
COc1cccc(-c2cccc(CN3CCCC3C(=O)NCc3ccc(Cl)cc3)c2)c1 (centres undefined)	40µM*	·	·	·	40µM*
COC(=O)N(C)Cc1cccc(N2CCN(C(C)c3ccccc3)CC2)c1 (centres undefined)	45µM*	·	·	·	?
O=C(c1cccc(F)c1)N1CCC2(CC1)CC(N(Cc1ccc(F)cc1)C1CC1)CCO2 (centres undefined)	?	i	2%	5%	?
O=C(c1ccsc1)N1CC(Oc2ccc(-c3nc(-c4ccccc4)no3)cc2)C1	-30%	28µM*	2%	-8%	-5%
Cc1csc(N(C(=O)CSc2ccc(-c3ccccc3)nn2)C2CC2)n1	·	·	·	1%	·
O=C(N[C@H]1CC[C@H](Nc2nccc(-c3cccnc3)n2)C1)c1ccc(O)cc1	?	i	1%	i	?
CCn1cc(-c2ccc(C)cc2)cc1C(=O)NC(C)c1ccccn1 (centres undefined)	40µM*	i	-7%	i	?
c1ccc2ncc(CNC[C@H]3Cn4c(-c5ccc6c(c5)OCCO6)cnc4CO3)cc2c1	50µM*	?	35µM*	?	?
CCOC(=O)c1cccc(NC(=O)c2c(C)oc3ccn(Cc4ccc(F)cc4)c(=O)c23)c1	40µM*	i	-5%	-11%	?
COc1ccc(Nc2ccnc(N3CCC(C(=O)N(C)C)CC3)n2)cc1	?	·	·	1%	-29%
COc1cccc(CNC(=O)c2cc(-c3ccc(F)cc3)nc3c2cnn3C)c1	28µM*	·	·	i	?
CCc1ccc(NC(=O)Cn2c(N3CCc4ccccc4C3)nc(C)cc2=O)cc1	?	i	-17%	i	?
COc1ccc(C(=O)N2CCC(n3cc(-c4nc(C(C)C)no4)nn3)C2)cc1 (centres undefined)	?	i	?	-2%	-26%
Cc1ccc([S+](=O)([O-])N2CCN(c3nccc(Nc4ccccc4F)n3)CC2)cc1	32µM*	·	·	i	?
Cc1cc(C)cc(C2(CNC(=O)C3CC4(CCNCC4)CN3)CCCC2)c1 (centres undefined)	79µM*	i	-12%	i	?
